From PubChem BioAssay
For some assays here: Entries with a potency or affinity are not part of this list. Active and inactive are the calls of the source. Unless noted, no rule for the calls is given here.

Experiments:
[1] = antimalarial activity against Dd2 strain (AID 2302;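 active = growth inhibition above 50% at the single 2 µM test dose, taken to imply half-maximal potency below 2 µM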;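 also: 0% = DMSO untreated growth and 100% = chloroquine plus artemisinin killed control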); conditions: P. falciparum Dd2 in RBCs, LDH growth readout, 72 h; at 2 µM; hits give high values
[2] = human hepatoma cell viability loss – ATP luminescence, cytotoxicity control for P. falciparum antimalarial project, primary screen (AID 2303;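 active = inhibition above 50%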;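 also: 0% = DMSO wells and 100% = digitonin-killed cells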); conditions: HepG2 viability, 24-48 h, at 10 µM, hits give high values
[3] = molecular target: L-lactate dehydrogenase (Plasmodium falciparum (isolate CDC / Honduras)) (UniProt Q27743); experiment: PfLDH activity inhibition – cell lysate, 3D7 strain, counter-screen for P. falciparum growth inhibition project (AID 2304);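 also: 0% = vehicle and 100% = reference inhibitor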; conditions: P. falciparum 3D7 crude extract, LDH APAD/NBT absorbance; at 2 µM; hits give high values
Sequence of L-lactate dehydrogenase (Plasmodium falciparum (isolate CDC / Honduras)) (Q27743 whole entry, looked up): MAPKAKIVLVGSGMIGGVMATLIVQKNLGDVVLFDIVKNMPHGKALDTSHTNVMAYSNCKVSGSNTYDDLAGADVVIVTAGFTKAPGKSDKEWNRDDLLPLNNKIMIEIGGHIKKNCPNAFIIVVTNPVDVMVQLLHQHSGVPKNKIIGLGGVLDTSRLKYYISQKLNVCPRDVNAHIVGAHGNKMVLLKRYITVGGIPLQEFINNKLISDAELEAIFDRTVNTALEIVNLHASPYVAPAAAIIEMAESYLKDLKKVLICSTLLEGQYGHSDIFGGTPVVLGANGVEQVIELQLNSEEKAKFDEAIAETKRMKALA

[4] = inhibition of 3D7 malaria parasite growth – strain 3D7 (AID 2306);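 also: 0% = DMSO wells and 100% = chloroquine plus artemisinin control wells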; conditions: P. falciparum 3D7 erythrocytic growth, LDH absorbance, 72 h; at 2 µM; hits give high values
[5] = molecular target: Calcium-dependent protein kinase 1 (Plasmodium falciparum (isolate 3D7)) (UniProt P62344); experiment: PfCDPK1 kinase inhibitors, biochemical, TCAMS library (AID 1159585; cut-off not given, nearly all actives have IC50 up to about 0.98 µM;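 also: inhibitors leave more ATP so luminescence rises with inhibition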); conditions: recombinant PfCDPK1, Kinase-Glo ATP depletion luminescence
Sequence of Calcium-dependent protein kinase 1 (Plasmodium falciparum (isolate 3D7)) (P62344 whole entry, looked up): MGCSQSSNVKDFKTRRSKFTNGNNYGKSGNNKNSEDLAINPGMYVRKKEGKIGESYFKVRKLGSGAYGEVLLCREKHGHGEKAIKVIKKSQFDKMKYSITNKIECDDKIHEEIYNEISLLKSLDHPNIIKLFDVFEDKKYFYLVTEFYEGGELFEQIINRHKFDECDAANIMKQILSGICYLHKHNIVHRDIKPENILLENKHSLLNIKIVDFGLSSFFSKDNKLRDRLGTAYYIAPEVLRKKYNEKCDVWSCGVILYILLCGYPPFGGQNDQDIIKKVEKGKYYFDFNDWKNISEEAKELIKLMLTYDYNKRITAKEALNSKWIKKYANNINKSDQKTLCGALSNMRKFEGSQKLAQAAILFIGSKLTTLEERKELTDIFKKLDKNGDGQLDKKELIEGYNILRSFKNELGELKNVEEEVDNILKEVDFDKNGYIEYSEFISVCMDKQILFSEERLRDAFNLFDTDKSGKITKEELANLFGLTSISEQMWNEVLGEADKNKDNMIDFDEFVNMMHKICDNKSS

[6] = molecular target: Plasmodium falciparum protein kinase 6 (PK6, PF3D7_1337100) (UniProt Q8IDW1); experiment: PfPK6 kinase inhibitors, biochemical, TCAMS library (AID 1159586); conditions: recombinant PfPK6, Kinase-Glo ATP depletion luminescence
Sequence of Plasmodium falciparum protein kinase 6 (PK6, PF3D7_1337100) (Q8IDW1 1-305): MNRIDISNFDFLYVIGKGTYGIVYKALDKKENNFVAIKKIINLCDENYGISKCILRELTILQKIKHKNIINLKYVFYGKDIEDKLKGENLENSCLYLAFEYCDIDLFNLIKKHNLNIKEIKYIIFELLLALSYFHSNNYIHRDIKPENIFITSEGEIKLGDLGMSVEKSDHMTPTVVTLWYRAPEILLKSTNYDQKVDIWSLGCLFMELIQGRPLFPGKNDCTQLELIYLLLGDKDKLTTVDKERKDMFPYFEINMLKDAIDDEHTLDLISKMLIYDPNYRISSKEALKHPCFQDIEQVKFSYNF

[7] = molecular target: Protein kinase 7 (PK7), Plasmodium falciparum 3D7 (PF3D7_0213400) (UniProt Q7YTF7); experiment: inhibition of Plasmodium PK7 catalytic activity – biochemical, TCAMS antimalarial set, Kinase-Glo luminescence (AID 1159587); conditions: recombinant PfPK7, Kinase-Glo ATP depletion luminescence
Sequence of Protein kinase 7 (PK7), Plasmodium falciparum 3D7 (PF3D7_0213400) (Q7YTF7 1-343): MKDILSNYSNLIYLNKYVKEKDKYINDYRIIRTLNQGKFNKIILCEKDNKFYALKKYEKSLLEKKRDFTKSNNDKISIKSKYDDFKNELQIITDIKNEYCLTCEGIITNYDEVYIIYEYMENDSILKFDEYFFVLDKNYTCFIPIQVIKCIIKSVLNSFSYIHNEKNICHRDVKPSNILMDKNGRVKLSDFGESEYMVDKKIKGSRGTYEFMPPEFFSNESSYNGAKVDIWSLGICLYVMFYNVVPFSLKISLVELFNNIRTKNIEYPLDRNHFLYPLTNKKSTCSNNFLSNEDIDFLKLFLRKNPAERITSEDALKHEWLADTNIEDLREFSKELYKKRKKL

[8] = molecular target: Calcium-dependent protein kinase 4 (Plasmodium falciparum (isolate 3D7)) (UniProt Q8IBS5); experiment: PfCDPK4 kinase inhibitors, biochemical, TCAMS library (AID 1159588; cut-off not given, nearly all actives have IC50 up to about 0.91 µM); conditions: recombinant PfCDPK4, Kinase-Glo ATP depletion luminescence
Sequence of Calcium-dependent protein kinase 4 (Plasmodium falciparum (isolate 3D7)) (Q8IBS5 whole entry, looked up): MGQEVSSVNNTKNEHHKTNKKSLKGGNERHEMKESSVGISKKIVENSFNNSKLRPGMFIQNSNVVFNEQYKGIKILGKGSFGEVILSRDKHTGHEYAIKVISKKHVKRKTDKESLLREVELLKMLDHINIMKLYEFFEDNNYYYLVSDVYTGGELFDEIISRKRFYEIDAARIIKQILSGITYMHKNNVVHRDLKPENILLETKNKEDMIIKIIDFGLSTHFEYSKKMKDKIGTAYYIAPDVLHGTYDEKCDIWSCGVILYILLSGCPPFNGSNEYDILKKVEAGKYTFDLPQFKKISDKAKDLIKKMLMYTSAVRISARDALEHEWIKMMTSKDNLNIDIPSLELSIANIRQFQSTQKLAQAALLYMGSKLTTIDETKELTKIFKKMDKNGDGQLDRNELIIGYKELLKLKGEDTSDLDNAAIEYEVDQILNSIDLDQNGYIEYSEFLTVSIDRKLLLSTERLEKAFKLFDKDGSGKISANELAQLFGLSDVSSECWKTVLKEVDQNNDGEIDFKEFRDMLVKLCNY

COc1ccc2nc(C)cc(NC3Cc4ccccc4C3)c2c1
active: growth inhibition [4] 98%
inactive: growth inhibition [1] 13% | inhibition [2] 20% | inhibition [3] 5% | outcome [5] | outcome [6] | outcome [7] | outcome [8]

COc1ccc(NC(=O)NC2CCN(CCCCCNC(=O)/C=C/c3ccc(Cl)c(Cl)c3)C2)c(OC)c1 (configuration not stated)
inactive: growth inhibition [1] 9% | inhibition [2] 24% | inhibition [3] -3% | outcome [5] | outcome [6] | outcome [7] | outcome [8]
active: growth inhibition [4] 96%

COc1cc(Cc2cnc(N)nc2N)cc(OCC(C)(C)C(=O)O)c1OC
active: growth inhibition [4] 89%
inactive: growth inhibition [1] -4% | inhibition [2] -3% | inhibition [3] -2% | outcome [5] | outcome [6] | outcome [7] | outcome [8]

FC(F)(F)c1ccc2nc(-c3ccc(-c4cccc(CNCCc5cccnc5)c4)s3)[nH]c2c1
inactive: inhibition [2] 26% | inhibition [3] -3% | outcome [5] | outcome [6] | outcome [7] | outcome [8]
active: growth inhibition [1] 98% | growth inhibition [4] 101%
